Assay results taken from the supplement of paper PMC12067093, “Discovery and optimisation of a covalent ligand for TRIM25 and its application to targeted protein ubiquitination” (Chemical Science, 2025).
Of roughly 21,000 targets only a part is listed; those with the largest changes were picked by preference.

These targets were tested with Cc1cc(ccc1-c1ccccc1)C(=O)N1CCCN(CC1)C(=O)CCl [compound 10] (assay: probe-labelled cysteine peptide fold change vs DMSO (competition) (log2 fold change); higher = less target engagement (more negative = stronger competition)). Conditions: 10 µM; THP-1; incubation time: 4 h.
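Also: competitive profiling in live THP-1 cells: cysteine peptides tagged with an iodoacetamide desthiobiotin (IA-DTB) probe, intensity after compound treatment relative to DMSO-treated cells.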

Chain of UniProt P33316 (P33316 whole entry, looked up): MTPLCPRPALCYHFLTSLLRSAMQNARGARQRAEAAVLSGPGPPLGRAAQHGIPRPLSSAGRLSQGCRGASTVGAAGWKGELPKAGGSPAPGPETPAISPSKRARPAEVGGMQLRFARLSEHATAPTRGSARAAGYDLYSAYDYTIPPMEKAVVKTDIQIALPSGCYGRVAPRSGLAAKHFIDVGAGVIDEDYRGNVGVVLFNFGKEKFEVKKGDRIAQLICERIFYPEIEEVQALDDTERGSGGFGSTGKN
Chain of UniProt P19447 (P19447 whole entry, looked up): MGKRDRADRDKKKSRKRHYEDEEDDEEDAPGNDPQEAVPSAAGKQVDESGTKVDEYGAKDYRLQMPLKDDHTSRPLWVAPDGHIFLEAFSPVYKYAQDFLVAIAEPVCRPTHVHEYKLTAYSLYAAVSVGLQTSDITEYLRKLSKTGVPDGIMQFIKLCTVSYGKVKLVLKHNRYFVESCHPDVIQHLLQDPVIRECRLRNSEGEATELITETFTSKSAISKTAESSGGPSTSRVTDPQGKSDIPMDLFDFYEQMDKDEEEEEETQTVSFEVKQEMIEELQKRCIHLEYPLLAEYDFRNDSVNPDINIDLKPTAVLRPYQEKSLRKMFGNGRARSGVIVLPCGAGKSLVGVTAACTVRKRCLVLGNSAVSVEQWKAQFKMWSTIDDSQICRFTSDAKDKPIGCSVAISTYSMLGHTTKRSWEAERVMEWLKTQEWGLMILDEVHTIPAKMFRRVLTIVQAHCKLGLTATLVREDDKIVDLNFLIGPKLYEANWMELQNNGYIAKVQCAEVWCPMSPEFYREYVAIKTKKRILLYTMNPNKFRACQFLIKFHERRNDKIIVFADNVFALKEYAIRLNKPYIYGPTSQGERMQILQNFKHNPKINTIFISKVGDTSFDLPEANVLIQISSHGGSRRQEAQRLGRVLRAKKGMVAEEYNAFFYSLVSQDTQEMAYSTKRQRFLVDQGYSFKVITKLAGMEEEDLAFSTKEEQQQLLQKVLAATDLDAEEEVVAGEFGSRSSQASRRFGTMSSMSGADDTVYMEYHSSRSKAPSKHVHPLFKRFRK
Chain of UniProt O95834 (O95834 whole entry, looked up): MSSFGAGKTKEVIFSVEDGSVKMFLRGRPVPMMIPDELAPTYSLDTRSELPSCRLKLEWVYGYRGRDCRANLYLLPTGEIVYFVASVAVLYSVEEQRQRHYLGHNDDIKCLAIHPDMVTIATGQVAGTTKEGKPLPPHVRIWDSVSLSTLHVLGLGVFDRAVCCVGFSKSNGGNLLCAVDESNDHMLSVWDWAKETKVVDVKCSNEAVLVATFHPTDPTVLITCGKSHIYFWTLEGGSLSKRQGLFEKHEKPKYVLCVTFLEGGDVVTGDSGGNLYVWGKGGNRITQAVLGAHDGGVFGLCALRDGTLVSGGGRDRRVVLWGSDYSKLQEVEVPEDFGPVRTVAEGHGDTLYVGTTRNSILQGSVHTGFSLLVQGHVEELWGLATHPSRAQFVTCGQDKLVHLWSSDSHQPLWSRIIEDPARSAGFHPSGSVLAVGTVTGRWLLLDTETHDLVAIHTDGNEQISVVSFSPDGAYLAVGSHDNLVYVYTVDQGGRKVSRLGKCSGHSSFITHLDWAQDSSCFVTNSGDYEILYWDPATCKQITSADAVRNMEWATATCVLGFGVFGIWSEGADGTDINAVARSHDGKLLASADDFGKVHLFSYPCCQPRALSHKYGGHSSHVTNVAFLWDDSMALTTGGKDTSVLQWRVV
Chain of UniProt Q9Y3B2 (Q9Y3B2 whole entry, looked up): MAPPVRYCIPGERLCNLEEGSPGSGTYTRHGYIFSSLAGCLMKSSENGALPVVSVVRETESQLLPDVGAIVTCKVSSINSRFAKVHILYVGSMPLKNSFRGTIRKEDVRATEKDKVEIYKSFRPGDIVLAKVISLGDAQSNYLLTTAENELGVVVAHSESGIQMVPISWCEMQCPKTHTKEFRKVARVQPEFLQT
Chain of UniProt Q92889 (Q92889 whole entry, looked up): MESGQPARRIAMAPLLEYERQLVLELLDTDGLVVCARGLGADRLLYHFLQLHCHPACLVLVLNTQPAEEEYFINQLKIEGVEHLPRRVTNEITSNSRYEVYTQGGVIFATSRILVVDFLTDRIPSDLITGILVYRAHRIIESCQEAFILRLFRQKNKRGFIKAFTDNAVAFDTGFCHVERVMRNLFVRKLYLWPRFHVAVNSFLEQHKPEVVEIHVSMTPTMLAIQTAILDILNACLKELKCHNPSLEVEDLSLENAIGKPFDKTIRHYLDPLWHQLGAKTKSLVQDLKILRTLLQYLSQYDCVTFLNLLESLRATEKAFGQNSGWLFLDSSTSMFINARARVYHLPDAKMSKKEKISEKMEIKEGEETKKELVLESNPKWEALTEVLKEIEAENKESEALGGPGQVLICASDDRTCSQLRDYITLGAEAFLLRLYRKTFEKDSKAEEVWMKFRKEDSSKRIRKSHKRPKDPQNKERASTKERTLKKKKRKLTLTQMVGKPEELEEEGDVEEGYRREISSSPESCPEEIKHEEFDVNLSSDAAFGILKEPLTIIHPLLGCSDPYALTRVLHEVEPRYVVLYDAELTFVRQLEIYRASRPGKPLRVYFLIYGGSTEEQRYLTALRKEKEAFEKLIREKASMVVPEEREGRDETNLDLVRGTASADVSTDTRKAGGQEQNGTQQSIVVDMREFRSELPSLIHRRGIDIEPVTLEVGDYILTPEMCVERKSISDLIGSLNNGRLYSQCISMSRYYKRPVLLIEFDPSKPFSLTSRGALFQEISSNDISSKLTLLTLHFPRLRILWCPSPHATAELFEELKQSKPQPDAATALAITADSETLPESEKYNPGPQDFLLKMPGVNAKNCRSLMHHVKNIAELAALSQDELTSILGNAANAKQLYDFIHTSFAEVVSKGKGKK
Chain of UniProt P98172 (P98172 whole entry): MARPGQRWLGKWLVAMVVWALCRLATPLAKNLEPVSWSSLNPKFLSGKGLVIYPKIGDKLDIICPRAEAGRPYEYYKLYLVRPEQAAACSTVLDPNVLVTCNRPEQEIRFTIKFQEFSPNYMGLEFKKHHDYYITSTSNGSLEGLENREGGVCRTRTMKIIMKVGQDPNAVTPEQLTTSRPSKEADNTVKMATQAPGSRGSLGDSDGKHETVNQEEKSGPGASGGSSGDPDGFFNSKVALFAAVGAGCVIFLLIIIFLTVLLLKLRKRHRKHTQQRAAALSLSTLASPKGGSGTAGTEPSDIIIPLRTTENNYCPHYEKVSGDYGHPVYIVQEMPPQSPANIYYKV
Chain of UniProt P05198 (P05198 whole entry, looked up): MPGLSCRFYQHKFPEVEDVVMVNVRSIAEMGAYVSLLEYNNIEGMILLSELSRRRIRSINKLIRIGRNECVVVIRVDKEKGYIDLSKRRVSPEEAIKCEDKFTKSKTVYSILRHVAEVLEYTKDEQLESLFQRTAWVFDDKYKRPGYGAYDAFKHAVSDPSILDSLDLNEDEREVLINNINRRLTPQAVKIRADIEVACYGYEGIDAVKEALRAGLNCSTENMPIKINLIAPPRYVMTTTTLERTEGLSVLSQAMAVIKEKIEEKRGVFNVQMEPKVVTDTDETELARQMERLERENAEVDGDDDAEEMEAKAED
Chain of UniProt P28715 (P28715 whole entry): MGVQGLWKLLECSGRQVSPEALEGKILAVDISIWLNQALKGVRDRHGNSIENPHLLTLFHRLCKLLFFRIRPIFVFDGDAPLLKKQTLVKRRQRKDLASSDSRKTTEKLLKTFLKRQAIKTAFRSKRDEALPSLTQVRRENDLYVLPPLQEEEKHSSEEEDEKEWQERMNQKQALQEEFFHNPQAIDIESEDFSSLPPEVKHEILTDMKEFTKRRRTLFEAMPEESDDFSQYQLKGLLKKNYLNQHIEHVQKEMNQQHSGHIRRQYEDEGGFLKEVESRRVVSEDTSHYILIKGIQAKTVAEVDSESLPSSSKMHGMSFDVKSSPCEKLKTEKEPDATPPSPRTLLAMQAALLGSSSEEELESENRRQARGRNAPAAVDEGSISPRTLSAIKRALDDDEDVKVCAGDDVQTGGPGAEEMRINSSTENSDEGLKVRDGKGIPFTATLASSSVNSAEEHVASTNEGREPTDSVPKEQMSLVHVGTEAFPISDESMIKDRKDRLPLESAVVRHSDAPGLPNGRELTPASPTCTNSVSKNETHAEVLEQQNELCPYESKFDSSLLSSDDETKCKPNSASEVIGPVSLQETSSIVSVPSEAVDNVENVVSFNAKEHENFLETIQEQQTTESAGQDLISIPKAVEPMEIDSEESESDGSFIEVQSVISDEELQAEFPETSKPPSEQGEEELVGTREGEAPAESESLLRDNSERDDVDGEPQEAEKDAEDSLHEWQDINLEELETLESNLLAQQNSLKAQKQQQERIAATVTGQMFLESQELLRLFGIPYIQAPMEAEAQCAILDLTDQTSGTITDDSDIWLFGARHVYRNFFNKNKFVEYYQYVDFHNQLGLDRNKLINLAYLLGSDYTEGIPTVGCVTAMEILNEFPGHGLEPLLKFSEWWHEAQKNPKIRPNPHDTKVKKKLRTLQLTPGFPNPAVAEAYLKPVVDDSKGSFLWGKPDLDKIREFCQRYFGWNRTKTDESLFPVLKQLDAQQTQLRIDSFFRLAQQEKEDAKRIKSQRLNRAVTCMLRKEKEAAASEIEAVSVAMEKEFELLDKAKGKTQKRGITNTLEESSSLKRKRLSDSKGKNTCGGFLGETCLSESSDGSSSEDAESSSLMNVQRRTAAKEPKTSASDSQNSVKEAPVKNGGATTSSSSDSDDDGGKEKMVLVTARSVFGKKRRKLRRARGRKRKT
Chain of UniProt O14972 (O14972 whole entry, looked up): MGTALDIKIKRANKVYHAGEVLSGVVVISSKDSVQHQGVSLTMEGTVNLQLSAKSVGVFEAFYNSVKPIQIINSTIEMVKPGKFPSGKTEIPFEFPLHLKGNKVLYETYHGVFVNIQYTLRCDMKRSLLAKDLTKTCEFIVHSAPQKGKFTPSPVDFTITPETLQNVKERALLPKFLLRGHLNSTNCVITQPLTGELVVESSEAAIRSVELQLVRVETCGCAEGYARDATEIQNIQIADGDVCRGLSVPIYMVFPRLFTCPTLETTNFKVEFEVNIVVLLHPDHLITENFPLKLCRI

Target	probe-labelled cysteine peptide fold change
EEF1A1P5_Q5VTE0_363+370_GNVAGDSKNDPPMEAAGFTAQVIILNHPGQISAGYAPVLDCHMAHIACK (UniProt Q5VTE0)	-0.198
ELP4_Q96EB1_361_LNNLICDESDVK (UniProt Q96EB1)	-0.0288
EHMT1_Q9H9B1_1111_LLPEFNMAEPPLIFECNHACSCWR (UniProt Q9H9B1)	0.0188
DSCR3_O14972_219+221_VETCGCAEGYAR (UniProt O14972)	-0.345
EPRS_P07814_350_IDMSSNNGCMRDPTLYR (UniProt P07814)	-0.0274
ERCC3_P19447_342_SGVIVLPCGAGK (UniProt P19447)	-0.235
EFNB1_P98172_89+101_LYLVRPEQAAACSTVLDPNVLVTCNRPEQEIR (UniProt P98172)	-0.388
EXOSC1_Q9Y3B2_40_HGYIFSSLAGCLMK (UniProt Q9Y3B2)	0.118
ELP4_Q96EB1_412_LGPGCGMMAGGK (UniProt Q96EB1)	-0.372
DTX3L_Q8TDB6_219_DSCISPSEPETK (UniProt Q8TDB6)	-0.446
DSTN_P60981_163_LGGSLIVAFEGCPV (UniProt P60981)	-0.192
ERCC5_P28715_550_NETHAEVLEQQNELCPYESK (UniProt P28715)	-0.452
EXOSC6_Q5RKV6_117_RAPPGGCEERELALALQEALEPAVR (UniProt Q5RKV6)	-0.569
FANCI_Q9NVI1_650_LEACILTQGDK (UniProt Q9NVI1)	-0.0611
EXOSC6_Q5RKV6_117_APPGGCEERELALALQEALEPAVR (UniProt Q5RKV6)	-0.5
EXOSC10_Q01780_327_SFLGLTCLMQISTR (UniProt Q01780)	0.419
DUT_P33316-2_3_PCSEETPAISPSK (UniProt P33316)	-0.335
EIF2S1_P05198_98_VSPEEAIKCEDK (UniProt P05198)	-0.267
EML2_O95834_110_CLAIHPDMVTIATGQVAGTTK (UniProt O95834)	-0.0841
ERCC4_Q92889_803_ILWCPSPHATAELFEELK (UniProt Q92889)	-0.169

Same assay, conditions: 50 µM; THP-1; incubation time: 4 h

Target	probe-labelled cysteine peptide fold change
FCHSD2_O94868_200_SECNSK (UniProt O94868)	-0.158
FAM208A_Q9UK61_318_HVCPYAVVSFTYK (UniProt Q9UK61)	-0.698
FBXO22_Q8NEZ5_7_MEPVGCCGECR (UniProt Q8NEZ5)	1.31
DYNC1I2_Q13409_331_TTPEYVFHCQSAVMSATFAK (UniProt Q13409)	0.418
FAM208A_Q9UK61_149_ACLVHNELLEK (UniProt Q9UK61)	-1.18
EFTUD2_Q15029_144+148_TCFVDCLIEQTHPEIR (UniProt Q15029)	-0.0405
ELP1_O95163_23_DIQGPGNPQCFSLR (UniProt O95163)	-0.213
EEF1B2_P24534_191_LQIQCVVEDDK<|>EEF1D_P29692_247_LQIQCVVEDDK (UniProt P29692+P24534)	0.387
ELOVL5_Q9NYP7_61_NKQPFSCR (UniProt Q9NYP7)	-1.94
FGD3_Q5JSP0_184_LHLLDQVFCTR (UniProt Q5JSP0)	0.345
EXOSC6_Q5RKV6_248_LGLEGCQR (UniProt Q5RKV6)	0.0231
ERLEC1_Q96DZ1_126_IESYWTYEVCHGK (UniProt Q96DZ1)	0.0829
EML4_Q9HC35_638_LVDEPGHCADFHPSGTVVAIGTHSGR (UniProt Q9HC35)	0.328
ENG_P17813_549_TGTLSCTVALRPK (UniProt P17813)	-0.0378
FAM76B_Q5HYJ3_73_PCQYCNIIAAFIGTK (UniProt Q5HYJ3)	0.0361
EIF2S3_P41091_96+101_LDDPSCPRPECYR (UniProt P41091)	-0.339
EEF1A1P5_Q5VTE0_363+370_GNVAGDSKNDPPMEAAGFTAQVIILNHPGQISAGYAPVLDCHMAHIACK (UniProt Q5VTE0)	-1.24
ELP4_Q96EB1_361_LNNLICDESDVK (UniProt Q96EB1)	0.12

Target	probe-labelled cysteine peptide fold change
EHMT1_Q9H9B1_1111_LLPEFNMAEPPLIFECNHACSCWR (UniProt Q9H9B1)	-0.282
DSCR3_O14972_219+221_VETCGCAEGYAR (UniProt O14972)	-2.51
EPRS_P07814_350_IDMSSNNGCMRDPTLYR (UniProt P07814)	-0.367
ERCC3_P19447_342_SGVIVLPCGAGK (UniProt P19447)	-1.63
EFNB1_P98172_89+101_LYLVRPEQAAACSTVLDPNVLVTCNRPEQEIR (UniProt P98172)	-0.49
EXOSC1_Q9Y3B2_40_HGYIFSSLAGCLMK (UniProt Q9Y3B2)	-0.0583
ELP4_Q96EB1_412_LGPGCGMMAGGK (UniProt Q96EB1)	-1.07
DTX3L_Q8TDB6_219_DSCISPSEPETK (UniProt Q8TDB6)	-0.672
DSTN_P60981_163_LGGSLIVAFEGCPV (UniProt P60981)	-0.173
ERCC5_P28715_550_NETHAEVLEQQNELCPYESK (UniProt P28715)	-0.364
EXOSC6_Q5RKV6_117_RAPPGGCEERELALALQEALEPAVR (UniProt Q5RKV6)	-1.04
FANCI_Q9NVI1_650_LEACILTQGDK (UniProt Q9NVI1)	-0.113
EXOSC6_Q5RKV6_117_APPGGCEERELALALQEALEPAVR (UniProt Q5RKV6)	-1.49
EXOSC10_Q01780_327_SFLGLTCLMQISTR (UniProt Q01780)	0.333
DUT_P33316-2_3_PCSEETPAISPSK (UniProt P33316)	-0.042
EIF2S1_P05198_98_VSPEEAIKCEDK (UniProt P05198)	-1.12
EML2_O95834_110_CLAIHPDMVTIATGQVAGTTK (UniProt O95834)	0.0588
ERCC4_Q92889_803_ILWCPSPHATAELFEELK (UniProt Q92889)	0.181
